Results reported in PubChem BioAssay AID1117319 (Southern Research Institute, 2015).
The campaign covered roughly 260,000 compounds. About 1,500 (0.58%) were called active. Inconclusive results (about 5%) are left out.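 How the source made its calls: active means inhibition above a set limit at one or more doses, reproduced on every date tested; inconclusive means results disagree between test dates, or hit never tested in dose response; inactive means the rest.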 Only a sample is shown. Potency and affinity values are given separately.

The molecules below were run against Virion infectivity factor (Human immunodeficiency virus type 1 group M subtype B (isolate BH10)) + Virion infectivity factor (Human immunodeficiency virus type 1 group M subtype B (isolate BRU/LAI)) + Virion infectivity factor (Human immunodeficiency virus type 1 group M subtype B (isolate PCV12)) + Virion infectivity factor (Human immunodeficiency virus type 1 group M subtype B (isolate HXB2)) + DNA dC->dU-editing enzyme APOBEC-3G (Homo sapiens) (UniProt P69720+P69721+P69722+P69723+Q9HC16) (assay: inhibitors of Vif binding to APOBEC3G peptide, primary screen, biochemical, TR-FRET, GST-Vif 1-94, biotin-A3G peptide, dose response retest (AID 1117319;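 further: Vif residues 1-94 fused to GST binding biotinylated APOBEC3G peptide 110-148; 0% = full assay without inhibitor and 100% = GST in place of GST-Vif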)). Details: hits give high values.

inhibition, inactive:
Cc1ccc(CN2CCSc3ccc(C(=O)NCc4cccnc4)cc32)cc1 -7.4%
COc1ccc(C(=O)/C=C2/C(=O)Nc3ccccc32)cc1 11.7%
Cc1[nH]n(-c2ccccc2)c(=O)c1/C=C1\C=NN=C1c1ccccc1 -6.22%
COC(=O)c1c(NC(=O)c2nc3nc(C)cc(C(F)F)n3n2)sc2c1CCC2 -2.56%
CCN(CC)C(=O)c1sc(NC(=O)C(Sc2ccccc2)c2ccccc2)c(C(=O)OC(C)C)c1C (configuration not stated) -1.62%
CC(/C=N/n1c(-c2ccccc2)n[nH]c1=S)=C\c1ccco1 29%
S=c1[nH]nc(-c2cccnc2)n1/N=C/C=C/c1ccccc1 32.9%
CC(/C=N/n1c(-c2ccc(Cl)cc2)n[nH]c1=S)=C\c1ccco1 27.8%
S=c1[nH]nc(-c2cccnc2)n1/N=C/c1ccco1 3.51%
C(=C\c1ccccc1)/C=N/n1cnnc1 17.7%
Cc1cc(-c2n[nH]c(=S)n2/N=C/c2ccc(C)o2)n[nH]1 27.9%
C(/C=C/c1ccco1)=N/N1CCN(c2ccccc2)CC1 18.8%
Cc1cccc(-c2n[nH]c(=S)n2/N=C/c2ccco2)c1 -4.06%
O=C(COC(=O)Cn1cnc2ccccc21)Nc1ccc(F)c(F)c1 -4.98%
C=CCSc1nnc(CNC(=O)c2ccccc2C)n1C(C)C 4.54%
CC(NC(=O)C(=S)N1CCN(C)CC1)c1ccccc1 (configuration not stated) 0.7%
C=CCN1/C(=C2/SC(=S)N(C)C2=O)Sc2ccccc21 11.3%
CCc1noc(C)c1C(=O)OC(C)C(=O)Nc1ccccc1OC (configuration not stated) 3.88%
Cn1nc(-c2ccccc2F)c2cc(C(=O)Nc3ccc4c(c3)OCCO4)sc21 -1.77%
COc1cccc(-c2nn(C)c3sc(C(=O)NCc4ccc5c(c4)OCO5)cc23)c1 -2.11%
Cc1nn(CC(=O)NC2CCS(=O)(=O)C2)c(C)c1[N+](=O)[O-] (configuration not stated) -7.13%
Cc1cc(S(=O)(=O)N2CCOCC2)ccc1OCC(=O)N1CCCCC1 25.7%
Cc1ccc(NC(=O)CCNS(=O)(=O)c2cccc3nonc23)cc1 2.21%
CCc1cccc(NC(=O)CCNS(=O)(=O)c2cccc3nonc23)c1 9.44%
CC(C)Cn1c2c(c(=O)[nH]c1=O)C(NS(=O)(=O)c1ccc(Cl)cc1)(C(F)(F)F)C(=O)N2 (configuration not stated) -5.6%
COc1cccc(C(=S)N2CCCC2)c1OC 0.47%
O=C1C2CCCN2C(=O)N1CCCCN1CCN(c2ccc(F)cc2)CC1 (configuration not stated) -0.87%
O=C1C2CCCN2C(=O)N1CCCN1CCN(c2ccc([N+](=O)[O-])cc2)CC1 (configuration not stated) -0.31%
COc1cccc(-n2nc(C(N)=O)c(O)cc2=O)c1 -7.89%
CC(=O)NNc1ncnc2ccccc12 16%
O=C(O)CCC(=O)NNc1ncnc2ccccc12 -0.06%
Cc1cc(N/N=C/c2ccncc2)nc2ccccc12 8.69%
COC(=O)CC1SC(=O)NC1=Nc1ccc(C)cc1 (configuration not stated) 19.1%
CCCCn1c(N)c(N(CCOC)C(=O)c2ccc(OCc3c(C)noc3C)cc2)c(=O)[nH]c1=O 5.41%
O=C(CSc1ncnc2sccc12)Nc1ccccc1 -6.5%
O=C(CSc1ncnc2sccc12)Nc1ccccc1F -5.44%
Cc1ccc2c(c1)C(c1ccccc1)CC(=O)O2 (configuration not stated) -9.94%
Nn1c(SCC(=O)Nc2ccc3c(c2)OCO3)nnc1C(F)(F)F 1.55%
Cn1c(SCCC#N)nnc1-c1ccc(F)cc1 11.1%
O=C(O)CSc1nnc(-c2ccncc2)n1C1CCCCC1 -0.35%
C/C(=C\C(=O)c1ccc(C)cc1)Nc1ccc(N2CCOCC2)cc1 11.1%
COc1ccc2nc(C)cc(Nc3ccccc3OC)c2c1 -8.19%
Cc1cccc(S(=O)(=O)c2c(C)cc(C)nc2Cl)c1 -4.17%
COc1ccc(CN2CCN(c3nc4ccccc4s3)CC2)cc1 -11.5%
Cc1ccc(CN(Cc2ccccc2)C(=S)Nc2ccccc2C)o1 13.2%
CC(=O)N(C)/C=C1\Sc2ccccc2C1=O 1.33%
CN(C)/C=C1/Sc2ccccc2C1=O -7.14%
CCOC(=O)C(CC(=O)O)N1CCCCC1 (configuration not stated) -2.07%
Cc1ccc(C(=O)Nc2ccc(CC(=O)O)cc2)o1 1.07%
Cc1ccc(C(=O)Nc2ccc(F)cc2)o1 -0.54%
COc1ccc(N/C=C/C(=O)C(C)(C)C)cc1 -3.89%
CCOC(=O)c1ccc(N/C=C/C(=O)C(C)(C)C)cc1 5.83%
CCN(CC(=O)Nc1c(F)cccc1F)C(=O)C1CC(=O)N(CCc2ccccc2)C1 (configuration not stated) 5.22%
CN(CCC#N)C(=O)CC1(Cc2ccccc2)CCOC(C)(C)C1 (configuration not stated) -1.26%
Cc1cccc(Nc2c([N+](=O)[O-])ccc3nonc23)c1C -5.88%
Cc1cc(C)cc(NC2=NCC(=O)N2Cc2ccccc2)c1 2.08%
CCOCCCNC(=O)Cn1cnc2c(cnn2-c2ccc(F)cc2)c1=O -2.53%
Cc1ccccc1N(C=O)c1ccccc1C -8.26%
COc1cccc(OCCNS(=O)(=O)c2cccc([N+](=O)[O-])c2)c1 -4.86%
O=[N+]([O-])c1cc(CN2CCN(c3ccccc3)CC2)c(O)c2ncccc12 12.7%
Cc1ccc([N+](=O)[O-])c2cccnc12 1.02%
CCOc1cccc(CN2CCN(c3cccc(C(F)(F)F)c3)CC2)c1O 28.2%
O=[N+]([O-])c1cc(Cl)c2cccnc2c1O -6.11%
O=[N+]([O-])c1cc(F)c2cccnc2c1O 18.9%
Oc1c(CN2CCOCC2)cc(COCc2ccccc2)c2cccnc12 29.4%
Oc1c(Cl)cc(CN2CCCCC2)c2cccnc12 10.4%
O=[N+]([O-])c1ccc(O)c2cccnc12 -6.29%
